Test [1] is described as follows: ATG_GLI_CIS: Attagene CIS-FACTORIAL HepG2 Assay for human Zinc Finger Protein GLI1 (AID 2282945). The conditions noted are these: HepG2, Attagene cis-factorial reporter mRNA, GLI element; actives raise or lower the signal. Put shortly:
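Bidirectional curve fits relative to DMSO, using reporter mRNA levels from RT-PCR plus capillary electrophoresis. Cells were HepG2 transiently carrying cis-regulated reporter constructs, harvested 24 h after dosing.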

Test [2] has as its target Bile acid receptor (Homo sapiens) (UniProt Q96RI1). Nature of the test: ATG_IR1_CIS: Attagene CIS-FACTORIAL HepG2 Assay for human Nuclear Receptor Subfamily 1 Group H Member 4 (NR1H4), IR1 submotif (AID 2282946). The conditions noted are these: IR1 reporter transcription, actives raise or lower the signal. Put shortly:
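HepG2 cells transiently transfected with multiplexed cis-element reporter units read endogenous transcription factor activity. After 24 h compound exposure, reporter mRNA was quantified by RT-PCR, fluorescent labelling, HpaI digestion and capillary electrophoresis; bidirectional fitting versus DMSO baseline.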

A short description of test [3]: ATG_GRE_CIS: Attagene CIS-FACTORIAL HepG2 Assay for human Glucocorticoid Response Elements (GRE) (AID 2282947). The note with it: HepG2 GRE cis-reporter, Attagene multiplex mRNA; actives raise or lower the signal. The method in brief:
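Multiplexed cis-reporter mRNA induction, HepG2, 24 h post-dose. RT-PCR, FAM-labelled, HpaI-digested amplicons by CE. Bidirectional fit vs DMSO.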

Test [4] can be described thus: ATG_ISRE_CIS: Attagene CIS-FACTORIAL HepG2 Assay for human Interferon Regulatory Factor 1 (IRF1) binding to an Interferon-Stimulated Response Element (ISRE) (AID 2282948). The conditions noted are these: HepG2 ISRE cis-reporter (Attagene), mRNA transcription readout; actives raise or lower the signal. The method in brief:
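Signal reflects induction or loss of ISRE-linked reporter mRNA in transiently transfected HepG2 cells after a 24 h treatment, detected by fluorescent RT-PCR fragments on capillary electrophoresis and normalised to DMSO.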

Test [5] is described as follows: ATG_M_06_CIS: Attagene CIS-FACTORIAL HepG2 Assay for M06 Transcription Factor (Internal Marker) (AID 2282950). The note with it: HepG2 Attagene CIS-FACTORIAL M06 internal marker reporter; actives raise or lower the signal. Put shortly:
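Serves as a background control readout. Transfected HepG2 exposed to compounds for 24 h, then reporter transcripts quantified by fluorescent RT-PCR and capillary electrophoresis. Both directions fitted against DMSO baseline.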

For test [6], the target named is Hypoxia-inducible factor 1-alpha (Homo sapiens) (UniProt Q16665). In words: ATG_HIF1a_CIS: Attagene CIS-FACTORIAL HepG2 Assay for human Hypoxia Inducible Factor 1 (HIF1A) (AID 2282951). The note with it: HepG2 Attagene cis-factorial HIF1a reporter transcription; actives raise or lower the signal. The method in brief:
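Activity is fitted in both directions relative to DMSO. Reporter transcripts are read by RT-PCR, fluorescent primer extension and capillary electrophoresis after 24 h chemical treatment. The cells are HepG2 carrying transiently transfected cis-element-driven reporter units responding to endogenous factors.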

In test [7] the target is Hepatocyte nuclear factor 6 (Homo sapiens) (UniProt Q9UBC0). In words: ATG_HNF6_CIS: Attagene CIS-FACTORIAL HepG2 Assay for human Hepatocyte Nuclear Factor 6 (HNF6) (AID 2282952). The conditions noted are these: HepG2 Attagene cis-factorial HNF6 reporter transcription; actives raise or lower the signal. Put shortly:
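Activity values derive from bidirectional fitting against DMSO of reporter mRNA levels, measured by capillary electrophoresis of labelled RT-PCR products from HepG2 cells exposed 24 h.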

Test [8] has as its target Heat shock factor protein 1 (Homo sapiens) (UniProt Q00613). In words: ATG_HSE_CIS: Attagene CIS-FACTORIAL HepG2 Assay for human Heat Shock Transcription Factor 1 (HSE) (AID 2282953). The note with it: HepG2 HSE cis-reporter, Attagene RNA transcription; actives raise or lower the signal. Put shortly: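 Endogenous transcription factor activity in transiently transfected HepG2, read as reporter mRNA by RT-PCR with fluorescent capillary electrophoresis after 24 h. Gain or loss of signal fitted versus DMSO baseline.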

Test [9] can be described thus: ATG_MRE_CIS: Attagene CIS-FACTORIAL HepG2 Assay for human Metal Responsive Element (MRE) (AID 2282954). The conditions noted are these: HepG2 MRE cis-reporter transcription, Attagene multiplex; actives raise or lower the signal. The method in brief:
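Multiplexed cis-reporter assay in human HepG2 liver cells, 24 h incubation with test chemical. Reporter transcripts measured by RT-PCR and capillary electrophoresis; values from bidirectional curve fitting versus DMSO.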

A short description of test [10]: ATG_M_32_CIS: Attagene CIS-FACTORIAL HepG2 Assay for M32 Transcription Factor (Internal Marker) (AID 2282949).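 Also: background control marker of the multiplexed CIS panel rather than a real target.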 The note with it: HepG2 Attagene cis-factorial M32 reporter, mRNA; actives raise or lower the signal. The method in brief:
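Transient MRTU transfection of HepG2; 24 h compound treatment; TriZol RNA, oligo(dT) RT, reporter PCR, 6-FAM primer extension, HpaI cut, CE. Gain/loss of signal vs DMSO.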

By AC50 is commonly meant the concentration at which the activity in the assay is half-maximal.

“And” between values parts separate entries of the source, which are not always exact repeats. Identical values can stand only once. More than one record can exist for a structure, and the calls need not agree. The source made the active and inactive calls. The calls were made as follows: active = hit-call score of the fitted dose curve at least 0.9, where 1 is the maximum; inactive = score below 0.9.

Sequence of Heat shock factor protein 1 (Homo sapiens) (Q00613 whole entry, looked up): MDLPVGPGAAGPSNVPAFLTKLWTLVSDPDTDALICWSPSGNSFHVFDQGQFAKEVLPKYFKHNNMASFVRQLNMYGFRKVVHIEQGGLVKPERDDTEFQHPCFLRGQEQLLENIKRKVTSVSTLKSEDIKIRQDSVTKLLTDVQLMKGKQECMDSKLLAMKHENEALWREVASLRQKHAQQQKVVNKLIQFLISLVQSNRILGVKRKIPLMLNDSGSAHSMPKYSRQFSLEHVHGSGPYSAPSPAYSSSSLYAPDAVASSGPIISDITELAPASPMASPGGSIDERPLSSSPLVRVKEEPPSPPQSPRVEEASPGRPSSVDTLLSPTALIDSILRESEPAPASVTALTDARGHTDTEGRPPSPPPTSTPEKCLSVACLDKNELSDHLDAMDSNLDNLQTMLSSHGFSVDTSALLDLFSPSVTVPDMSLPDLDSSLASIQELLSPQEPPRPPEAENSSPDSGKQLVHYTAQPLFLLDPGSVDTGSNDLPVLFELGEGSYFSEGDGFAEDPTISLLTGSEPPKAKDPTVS
Sequence of Hepatocyte nuclear factor 6 (Homo sapiens) (Q9UBC0 whole entry, looked up): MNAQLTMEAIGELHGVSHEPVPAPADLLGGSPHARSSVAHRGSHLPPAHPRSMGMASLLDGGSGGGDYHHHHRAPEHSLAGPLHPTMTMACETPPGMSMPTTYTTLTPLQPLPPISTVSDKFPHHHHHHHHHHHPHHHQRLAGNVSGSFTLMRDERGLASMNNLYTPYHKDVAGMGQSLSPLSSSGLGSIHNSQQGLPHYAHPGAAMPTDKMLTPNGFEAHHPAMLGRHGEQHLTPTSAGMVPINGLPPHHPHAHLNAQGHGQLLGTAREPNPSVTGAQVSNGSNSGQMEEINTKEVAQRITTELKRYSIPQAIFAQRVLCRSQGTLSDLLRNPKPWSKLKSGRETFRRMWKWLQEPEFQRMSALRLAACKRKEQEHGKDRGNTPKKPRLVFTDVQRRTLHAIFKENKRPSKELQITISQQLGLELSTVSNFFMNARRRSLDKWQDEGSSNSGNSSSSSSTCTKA
Sequence of Bile acid receptor (Homo sapiens) (Q96RI1 whole entry, looked up): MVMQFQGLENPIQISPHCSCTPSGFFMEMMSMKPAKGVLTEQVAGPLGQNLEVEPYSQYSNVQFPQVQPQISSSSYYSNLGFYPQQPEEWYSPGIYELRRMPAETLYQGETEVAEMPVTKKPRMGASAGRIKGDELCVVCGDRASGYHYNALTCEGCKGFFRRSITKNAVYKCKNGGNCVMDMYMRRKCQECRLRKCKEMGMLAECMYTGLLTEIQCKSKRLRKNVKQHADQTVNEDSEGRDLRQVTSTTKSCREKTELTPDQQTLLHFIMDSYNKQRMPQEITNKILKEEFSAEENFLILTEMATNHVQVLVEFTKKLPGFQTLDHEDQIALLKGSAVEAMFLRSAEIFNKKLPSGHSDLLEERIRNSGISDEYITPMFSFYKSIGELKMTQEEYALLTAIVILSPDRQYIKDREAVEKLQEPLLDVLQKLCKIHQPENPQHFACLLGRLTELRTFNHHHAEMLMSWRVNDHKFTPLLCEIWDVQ
Sequence of Hypoxia-inducible factor 1-alpha (Homo sapiens) (Q16665 whole entry, looked up): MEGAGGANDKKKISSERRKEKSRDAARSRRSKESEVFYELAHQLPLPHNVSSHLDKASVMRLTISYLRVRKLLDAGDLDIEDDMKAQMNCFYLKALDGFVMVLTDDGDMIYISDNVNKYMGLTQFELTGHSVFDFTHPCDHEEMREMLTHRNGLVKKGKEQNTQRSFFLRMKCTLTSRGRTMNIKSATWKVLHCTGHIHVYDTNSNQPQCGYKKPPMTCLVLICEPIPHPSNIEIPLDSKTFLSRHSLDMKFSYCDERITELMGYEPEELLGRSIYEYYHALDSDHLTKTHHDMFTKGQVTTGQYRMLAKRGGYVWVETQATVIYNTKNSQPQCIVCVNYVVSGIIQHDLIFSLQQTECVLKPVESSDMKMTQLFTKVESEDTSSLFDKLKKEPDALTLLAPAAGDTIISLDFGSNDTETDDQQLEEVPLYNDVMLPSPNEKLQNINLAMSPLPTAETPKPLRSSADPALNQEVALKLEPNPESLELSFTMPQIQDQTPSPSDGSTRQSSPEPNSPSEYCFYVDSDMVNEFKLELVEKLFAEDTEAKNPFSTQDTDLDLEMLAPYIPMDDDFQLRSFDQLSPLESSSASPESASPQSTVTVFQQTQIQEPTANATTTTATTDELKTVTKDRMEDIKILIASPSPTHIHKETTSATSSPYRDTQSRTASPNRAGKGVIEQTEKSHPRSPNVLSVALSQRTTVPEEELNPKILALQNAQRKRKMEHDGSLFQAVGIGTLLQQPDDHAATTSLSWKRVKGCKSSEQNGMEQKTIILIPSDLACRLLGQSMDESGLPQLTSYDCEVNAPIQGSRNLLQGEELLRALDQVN

With `CC1=C(C(=O)Nc2ccccc2)SCCO1`, the molecule was called inactive in [1], in test [2], in test [3], in test [4], in test [5] and in test [6]. Also, the outcome in [7], in test [8] and in test [9] was inactive.
With `CCNc1nc(Cl)nc(NCC)n1`, the result in test [1], in test [2], in [3], in test [4], in [5] and in [6] was inactive. Besides, the molecule was classed as inactive in test [7], in test [8] and in [9].
As to `CCCCNC(=O)n1c(NC(=O)OC)nc2ccccc21`, the molecule was classed as inactive in test [1], in test [2], in test [3], in test [4], in test [5] and in test [6]. Besides, the call in test [7], in test [8] and in test [9] was inactive.
As for `Cc1cc(Cl)ccc1OCC(=O)O`, the result in test [1], in test [3], in test [4], in [5], in test [6] and in test [7] was inactive. Moreover, the molecule was called inactive in test [8] and in test [9].
For the molecule `CCOC(=O)CC(SP(=S)(OC)OC)C(=O)OCC` (stereo unspecified), the call in test [1], in test [3], in [4], in test [5], in test [6] and in test [7] was inactive. Also, the molecule was called inactive in test [8]. Further, the AC50 in test [6] was 24.4 µM (active); in test [9] it was 100 µM (active) and 13.2 µM (active).
On to `COc1nc(NC(C)C)nc(NC(C)C)n1`, for which the result in test [1], in test [2], in test [3], in [4], in [5] and in test [6] was inactive. The result in test [7], in test [8] and in test [9] was inactive.
For the molecule `COc1cnc(OC)n2nc(NS(=O)(=O)c3c(OCC(F)F)cccc3C(F)(F)F)nc12`, the call in test [1], in test [3], in [4], in [5], in test [6] and in test [7] was inactive. Also, the result in [8] and in [9] was inactive.
Regarding `CN(C)C(=S)SSC(=S)N(C)C`, the molecule was classed as inactive in test [1], in [2], in test [3], in test [4], in [5] and in test [6]. Also, the molecule was called inactive in [7], in test [8] and in test [9].
For the molecule `N#CC(CCc1ccc(Cl)cc1)(Cn1cncn1)c1ccccc1` (stereo unspecified), the molecule was classed as inactive in test [1], in test [2], in test [3], in [4], in [5] and in [6]. For the same molecule, the molecule was called inactive in test [7], in test [8] and in [9].
For the molecule `COc1nc(C)nc(NC(=O)NS(=O)(=O)c2ccccc2Cl)n1`, the molecule was called inactive in [1], in test [3], in test [4], in [5], in test [6] and in [7]. For the same molecule, the result in test [8] and in test [9] was inactive.
Consider `CCCCOC(=O)c1ccccc1C(=O)OCCCC`, for which the molecule was classed as inactive in test [1], in [3], in [4], in test [10], in [5] and in [6]. Besides, the outcome in [7], in [8] and in [9] was inactive. Moreover, the AC50 in test [6] is 59.5 µM (active); in test [9] it was 41.4 µM (active).
As to `CON(C)C(=O)Nc1ccc(Cl)c(Cl)c1`, the molecule was classed as inactive in test [1], in [3], in test [4], in [10], in test [5] and in [6]. Also, the call in test [7], in test [8] and in test [9] was inactive.
As to `CC(C)C1(C)N=C(c2nc3ccccc3cc2C(=O)O)NC1=O` (stereo unspecified), the outcome in test [1], in test [2], in test [3], in [4], in test [5] and in test [6] was inactive. Besides, the result in [7], in test [8] and in [9] was inactive.
